Hits are enriched below; roughly 3.8% of the tested compounds scored in any of these assays.
FGF22 binding – binders of human FGF22 protein, primary screen, FGF22 synaptogenesis inhibitor project, biophysical, thermal shift, single point; Fibroblast growth factor 22 (Homo sapiens), Q9HCT0; recombinant FGF22 thermal shift, SYPRO orange fluorescence; percent of sucrose octasulfate shift, DMSO zero; activity (Tm shift, normalised), % at 9.99 µM; 1.5% of 340,000 active; AID 651658, 2012;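 active = mean Tm shift, scaled 0 neutral to 100 positive control, at about 1.3% or above, every replicate too, limit read from the data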
Target sequence (Q9HCT0 whole entry, looked up): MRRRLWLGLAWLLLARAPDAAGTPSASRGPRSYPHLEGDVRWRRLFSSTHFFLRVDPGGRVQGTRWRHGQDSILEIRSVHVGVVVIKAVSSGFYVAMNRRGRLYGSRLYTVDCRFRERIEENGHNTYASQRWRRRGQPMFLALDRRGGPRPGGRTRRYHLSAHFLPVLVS
ADAM17 inh – ADAM17 inhibitors, primary screen, biochemical, QFRET; Disintegrin and metalloproteinase domain-containing protein 17 (Homo sapiens), P78536; recombinant ADAM17, EDANS/DABCYL FRET peptide cleavage; inhibition, % at 6.95 µM; 0.83% of 370,000 active;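 active = inhibition above the mean of compounds lying between control limits plus 3 SD, set per campaign, cut at about 8.5% in these data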;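 note: 0% = DMSO-only wells as the low control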
ADAM10 inh – human ADAM10 inhibitors, primary screen, biochemical, QFRET, HTS. recombinant ADAM10, EDANS/DABCYL FRET peptide cleavage, 3 h. inhibition, % at 7 µM. 0.62% of 370,000 active. AID 720582, 2013;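 active = inhibition above a per-campaign cutoff equal to the mean of compounds falling between control-based bounds plus 3 SD, cut at about 20% in these data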;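 note: 0% = DMSO wells while the 100% control is not disclosed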
Ecoli rRNA inh – reduced GFP signal of wild-type E. coli, primary screen, bacterial rRNA inhibitor project, GFP/RFP fluorescence, OD600, single point. E. coli WT GFP vs humanized-ribosome RFP mutants, 24 h; active compounds read low; DMSO median 0, no signal -100. GFP signal change (wild-type ribosome), % (concentration not given with the values). 1.6% of 350,000 active;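 active = significant combined selectivity score with lowered wild-type GFP, culture density cut under 30%, mutant RFP and density less affected; inactive = any of these conditions unmet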
proKLK7 act – proKLK7 zymogen activators, primary screen, biochemical, fluorescence intensity. Kallikrein-7 (Homo sapiens), P49862. purified proKLK7, EDANS-DABCYL substrate fluorescence; 100% is mature enzyme control, 0% vehicle. activation, % at 7 µM. 0.9% of 370,000 active. AID 652039, 2013;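 active = activation above the mean of all tested compounds plus 3 SD, computed per campaign excluding outliers beyond control limits, cut at about 13% in these data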
Target sequence (P49862 whole entry, looked up): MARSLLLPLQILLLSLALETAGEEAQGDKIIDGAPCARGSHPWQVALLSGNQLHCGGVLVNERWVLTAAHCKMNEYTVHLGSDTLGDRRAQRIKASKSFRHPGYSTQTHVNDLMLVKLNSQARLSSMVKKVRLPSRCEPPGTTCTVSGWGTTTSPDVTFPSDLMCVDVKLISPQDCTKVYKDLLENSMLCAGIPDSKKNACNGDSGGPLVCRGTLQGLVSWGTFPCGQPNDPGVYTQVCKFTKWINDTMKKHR
ADAM10 confirm – human ADAM10 inhibitors, confirmation, biochemical, QFRET, triplicate; shares compounds with ADAM10 inh; ADAM10 QFRET peptide cleavage, EDANS fluorescence; inhibition, % at 6.95 µM; 1% of 2,100 active;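 active = inhibition above about 20% chosen separately for each screening run, limit read from the data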;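 note: 0% = DMSO wells and 100% = marimastat wells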
ADAM17 ctr – ADAM17 inhibitors, counter-screen for ADAM10 exosite inhibitor project, biochemical, QFRET, high throughput | 0.5% of 2,100 active | shares compounds with ADAM10 inh | ADAM17 QFRET peptide cleavage, EDANS fluorescence | inhibition, % at 6.95 µM | AID 743214, 2013;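 active = mean triplicate inhibition above the solvent-only control wells' mean plus 3 SD, cut at about 12% in these data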;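 note: 0% = DMSO wells and 100% = marimastat wells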
An asterisk follows results filed as active; · = no result shown.

SMILES	FGF22 binding	ADAM17 inh	ADAM10 inh	Ecoli rRNA inh	proKLK7 act	ADAM10 confirm	ADAM17 ctr
CC(O)(c1ccc(F)c(F)c1)c1nc(-c2csc3ccccc23)cs1 (stereo unspecified)	0.0	6.0	7.9	-31.7	-0.4	·	·
COc1ccc(-n2c(=S)[nH]c3cc(C(=O)NCc4ccc(F)cc4)ccc3c2=O)c(OC)c1	0.0	6.2	23.2*	-5.0	-0.5	0.7	0.6
COc1ccccc1-c1cc(C(=O)N/N=C/C=C/c2ccccc2[N+](=O)[O-])c2ccccc2n1	·	8.1	20.2*	·	-1.1	7.8	2.2
C/C=C/c1cnc2c(c1)C(=O)N([C@H](C)CO)C[C@H](C)[C@@H](CN(C)C(=O)c1ccc3c(c1)OCO3)O2	-0.1	·	·	-5.6	·	·	·
COc1ccc(-c2c(C)c3cc(O)ccc3oc2=O)cc1	0.2	-6.9	-33.7	-9.5	0.5	·	·
CNC(=S)N/N=C/c1cn(CCOc2ccc(OC)cc2)c2ccccc12	·	5.0	20.3*	·	-2.7	12.0	5.2
COc1ccccc1N1C(=O)C(Cl)=C(Nc2ccccc2O)C1=O	·	7.5	21.9*	·	0.1	14.1	5.4
CCNC(=O)C[C@H]1CC[C@H]2[C@H](COc3ccc(NC(=O)c4ccc(C(F)(F)F)cc4)cc3C(=O)N2C)O1	-0.1	·	·	1.2	·	·	·
CCOC(=O)c1ccc(N/C(=N\S(=O)(=O)c2ccccc2C)c2ccccc2)cc1	·	4.2	21.3*	·	0.4	2.5	0.9
CO[C@@H]1CN(C)C(=O)c2ccc(NC(C)=O)cc2OC[C@H](C)N(C(=O)C2CC2)C[C@@H]1C	-0.1	·	·	0.3	·	·	·
C/C(=N\OCC(=O)Nc1ccc(OC(F)(F)F)cc1)c1ccc2c(c1)OCCO2	·	7.4	19.9*	-15.3	-0.1	8.2	2.2
CCC(=O)N[C@@H]1CC[C@H](CCNS(=O)(=O)c2ccc(Cl)cc2)O[C@@H]1CO	-0.1	·	·	0.2	·	·	·
S=c1nc2ccccc2c2nc(-c3ccccc3)[nH]n12	·	1.7	21.3*	·	0.0	-3.1	-0.7
O=[N+]([O-])c1ccc(CSc2nc3ccccc3o2)cc1	·	0.9	-1.9	·	0.2	·	·
Cc1cc(C)nc(/N=C(/NC(=O)c2ccccc2)Nc2ccccc2)n1	·	0.8	-7.6	·	0.3	·	·
COc1ccc(CCNC(=O)COc2ccc(S(=O)(=O)NC3CCCCC3)cc2Cl)cc1	·	6.9	23.2*	·	0.4	3.1	1.3
N#Cc1c(NC(=O)CSc2n[nH]c(N)n2)oc(-c2ccccc2)c1-c1ccccc1	·	6.9	20.0*	·	-0.3	4.3	2.5
COc1cccc(CN2C[C@@H]3N[C@H](C2)C3c2ccc(-c3ccccc3OC)cc2)c1 (stereo partly specified)	·	·	·	-59.3	·	·	·
CCCCS(=O)(=O)N1CCCc2nc(CC)c(CC)cc21	41.5	-6.1	-9.4	-27.6	0.1	·	·
C[C@@H]1CN([C@@H](C)CO)C(=O)c2cc(-c3cccc(C#N)c3)cnc2O[C@@H]1CN(C)C(=O)C1CCC1	-0.1	·	·	0.9	·	·	·
Cc1cc(NC(=O)C(C)SCC(=O)Nc2nnc(CC(C)C)s2)no1 (stereo unspecified)	-0.4	1.2	82.2*	6.3	0.3	0.5	0.3
CCC1Sc2ccc(S(=O)(=O)CCC(=O)Nc3c(Cl)cc(OC)cc3OC)cc2NC1=O (stereo unspecified)	0.0	6.2	20.5*	-4.4	0.1	-0.4	-0.2

High-throughput results (PubChem)
